Assay results from PubChem BioAssay (Tox21).
Inconclusive results are not listed. A call without a number means that no potency is given here. Unmarked numbers belong to inactive results. Active and inactive are the calls of the source. Calls come from the whole dose curve; as a rule, active = well fitted cell-killing curve with a large enough effect in the repeat runs; inconclusive = weak or mixed curves, or effect the other way; inactive = flat fitted curve, though single readings scatter.

Assays:
[1] = cAMP Responsive Elements (CRE) small molecule antagonists, cell-based qHTS assay: qHTS cell viability counter screen (AID 2060913); note: nearly all actives have a fitted effect of over 40% in size
Method in brief: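 CRE-bla HEK293T cells (2,000/well, 18 h) given compound plus NKH477 0.25 uM final for 3 h at 37C; viability counter-screen by CellTiter-Glo luminescence in same wells after 30 min.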

[2] = cAMP Responsive Elements (CRE) small molecule agonists, cell-based qHTS assay: qHTS cell viability counter screen (AID 2060914);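 note: viability read after 3 h of compound exposure; nearly all actives have a fitted effect of over 50% in size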
Method in brief: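 HEK 293T CRE-bla; DMEM + 10% dialyzed FBS, 25 mM HEPES; 18 h pre-incubation; compound 3 h, 37 °C/5% CO2; CellTiter-Glo added after reporter read; luminescence after 30 min RT.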
Potency is the fitted concentration of half-maximal effect.

Structure (SMILES) | Potency [1] | Potency [2] | viability change, negative = cytotoxic [1] | activity change, negative = cytotoxicity [2]
CCC1(c2cccc(O)c2)CCCCN(C)C1 (stereo not drawn) | inactive | inactive |  | 
CCCCCOC(=O)c1ccccc1C(=O)OCCCCC | inactive | inactive |  | 
CN1C(=O)NC(=O)C(C)(C2=CCCCC2)C1=O (stereo not drawn) | inactive | inactive |  | 
CCCOC(=O)Cc1ccc(OCC(=O)N(CC)CC)c(OC)c1 | inactive | inactive |  | 
C=CC(=O)OCCO | inactive | inactive |  | 
Nc1ccc(Cc2ccc(N)cc2)cc1 | inactive | inactive |  | 
CNC(=O)Oc1cc(C)c(SC)c(C)c1 | inactive | inactive |  | 
Cc1ccc2cc(C)ccc2c1 | inactive | inactive |  | 
CN(N=O)C(N)=O | inactive | inactive |  | 
COP(=S)(OC)Oc1nc(Cl)c(Cl)cc1Cl | inactive | inactive |  | 
CCc1cc(C)cc(CC)c1-c1c(OC(=O)C(C)(C)C)n2n(c1=O)CCOCC2 | inactive | inactive |  | 
COc1ccc2c(c1OC)C(=O)O[C@@H]2[C@H]1c2cc3c(cc2CCN1C)OCO3 | inactive | inactive |  | 
CCCCCCCCCc1ccc(O)cc1 | inactive | inactive |  | 
Oc1cc(Cl)ccc1Oc1ccc(Cl)cc1Cl | 44.3 µM (active) | 62.6 µM (active) |  | 
CCC#N | inactive | inactive |  | 
Nc1ccccc1-c1ccccc1 | inactive | inactive |  | 
C[C@@H](N)[C@@H](O)c1ccccc1 | inactive | inactive |  | 
CCCCCCCCCCCCCCC(Br)C(=O)O (stereo not drawn) | inactive | inactive |  | 
CCN(CC)C1CCCCC1 | inactive | inactive |  | 
C=C(C)C#N | inactive | inactive |  | 

Structure (SMILES) | Potency [1] | Potency [2] | viability change, negative = cytotoxic [1] | activity change, negative = cytotoxicity [2]
CCCCP(CCCC)CCCC | inactive | inactive |  | 
CNC(=O)Oc1cccc2c1OC(C)(C)O2 | inactive | inactive |  | 
C=CC(=O)OCCCCOC(=O)C=C | inactive | inactive |  | 
Cc1cc(C)cc(C)c1 | inactive | inactive |  | 
OC(O)C(Cl)(Cl)Cl | inactive | inactive |  | 
C#CCN(C)[C@H](C)Cc1ccccc1 | inactive | inactive |  | 
O=C1Nc2ccc(Cl)cc2C(c2ccccc2)=NC1O (stereo not drawn) | inactive | inactive |  | 
Oc1ccc(Cl)cc1Cc1ccccc1 | inactive | inactive |  | 
CCOP(=S)(OCC)O/N=C(\C#N)c1ccccc1 | inactive | inactive |  | 
CNC(=S)S | inactive | inactive |  | 
Cn1sc(Cl)cc1=O | inactive | inactive |  | 
CC(C)c1c(CN(C)C(C)Cc2ccccc2)n(C)n(-c2ccccc2)c1=O (stereo not drawn) | inactive | inactive |  | 
Cc1cccc(C#N)c1 | inactive | inactive |  | 
O=C(O)COc1nc(Cl)c(Cl)cc1Cl | inactive | inactive |  | 
CCCCCCCCCCCCCC[P+](CCCCCC)(CCCCCC)CCCCCC (tested in a mixture with another compound) | 24.3 µM (active) | 21.7 µM (active) |  | 
O=C(Cl)CCl | inactive | inactive |  | 
COS(=O)(=O)OC | inactive | inactive |  | 
COS(=O)(=O)c1ccc(C)cc1 | inactive | inactive |  | 
CC(CC(C#N)(c1ccccc1)c1ccccc1)N(C)C (stereo not drawn) | inactive | inactive |  | 
BrCCCCBr | inactive | inactive |  | 

Structure (SMILES) | Potency [1] | Potency [2] | viability change, negative = cytotoxic [1] | activity change, negative = cytotoxicity [2]
COc1ccc(C(=O)N2CCCC2=O)cc1 | inactive | inactive |  | 
N#CCCSCCC#N | inactive | inactive |  | 
CC(C)C(=O)OCC(C)(C)C(OC(=O)C(C)C)C(C)C (stereo not drawn) | inactive | inactive |  | 
COC[C@H](C)N(C(=O)CCl)c1c(C)csc1C | inactive | inactive |  | 
C[C@H](N)[C@H](O)c1ccc(O)c(O)c1 | inactive | inactive |  | 
C[CH2][Hg][N]1C(=O)C2C(C1=O)C1(Cl)C(Cl)=C(Cl)C2(Cl)C1(Cl)Cl (stereo not drawn) |  |  | -25.3% [at 18.9 µM] | 14.8% [at 18.9 µM]
C=CCc1ccc(OC)cc1 | inactive | inactive |  | 
Cc1ccc([N+](=O)[O-])cc1C | inactive | inactive |  | 
CSCCCN=C=S | inactive | inactive |  | 
C[C@]12CC[C@H]3[C@@H](CCC4=CC(=O)CC[C@@H]43)[C@@H]1CC[C@@H]2OC(=O)CCc1ccccc1 | inactive | inactive |  | 
CC(C)(C)NC[C@H](O)c1ccc(O)cc1Cl | inactive | inactive |  | 
Cl/C=C\C[N+]12CN3CN(CN(C3)C1)C2 | inactive | inactive |  | 
ClCOCCl | inactive | inactive |  | 
NC(=S)C(N)=S | inactive | inactive |  | 
C=CC(=O)OCC(CC)CCCC (stereo not drawn) | inactive | inactive |  | 
CCCCC(CC)COC(=O)Cl (stereo not drawn) | inactive | inactive |  | 
CCN(CC)C(=O)/C(Cl)=C(\C)OP(=O)(OC)OC | inactive | inactive |  | 
O=C1C=CC(=O)C=C1 | inactive | inactive |  | 
CCc1ccccc1C | inactive | inactive |  | 
